In PubChem BioAssay (NCATS):
Records with an inconclusive call do not appear. A number with no mark means an inactive call. Activity calls are given as the source filed them. Calls come from the whole dose curve; as a rule, active = well fitted cell-killing curve with a large enough effect; inconclusive = small, poorly fitted or top-dose-only effect, or effect the other way; inactive = no such curve, though single readings can be large or run the other way.

Legend:
[1] = Quantitative High-Throughput drug screen in 47 multiple myeloma cell lines against the NCATS MIPE library collection: L363_DSMZ cell viability assay (AID 1918984); note: nearly all actives have a fitted effect of over 40% in size
Procedure, shortened: (§1)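 Plated at 500 cells per well, myeloma lines received MIPE 4.0 compounds by pin tool. Following 48 h culture at 37 °C, CellTiter-Glo luminescence gave viability relative to DMSO and media-only controls.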

[2] = Quantitative High-Throughput drug screen in 47 multiple myeloma cell lines against the NCATS MIPE library collection: KMS34_JCRB cell viability assay (AID 1918985);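 note: 100% = DMSO-only wells and 0% = media-only wells; nearly all actives have a fitted effect of over 40% in size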
Procedure, shortened: as §1

[3] = Quantitative High-Throughput drug screen in 47 multiple myeloma cell lines against the NCATS MIPE library collection: OCIMY7_PLB cell viability assay (AID 1918987); note: nearly all actives have a fitted effect of over 65% in size; note: potency is the fitted concentration of half-maximal effect
Procedure, shortened: as §1

[4] = Quantitative High-Throughput drug screen in 47 multiple myeloma cell lines against the NCATS MIPE library collection: OCIMY5_PLB cell viability assay (AID 1918988); note: nearly all actives have a fitted effect of over 65% in size; note: potency is the fitted concentration of half-maximal effect
Procedure, shortened: as §1

[5] = Quantitative High-Throughput drug screen in 47 multiple myeloma cell lines against the NCATS MIPE library collection: OPM1_PLB cell viability assay (AID 1918989); note: nearly all actives have a fitted effect of over 40% in size; note: potency is the fitted concentration of half-maximal effect
Procedure, shortened: as §1

[6] = Quantitative High-Throughput drug screen in 47 multiple myeloma cell lines against the NCATS MIPE library collection: SKMM1_PLB cell viability assay (AID 1919863); conditions: SKMM1 myeloma viability, CellTiter-Glo ATP, 48 h; viability: stronger effect = lower value; note: series mostly up to about 46 µM; nearly all actives have a fitted effect of over 35% in size
Procedure, shortened: as §1

[7] = Quantitative High-Throughput drug screen in 47 multiple myeloma cell lines against the NCATS MIPE library collection: XG1_PLB cell viability assay (AID 1919866); note: nearly all actives have a fitted effect of over 35% in size; note: potency is the fitted concentration of half-maximal effect
Procedure, shortened: as §1

[8] = Quantitative High-Throughput drug screen in 47 multiple myeloma cell lines against the NCATS MIPE library collection: U266_ATCC cell viability assay (AID 1919864); note: nearly all actives have a fitted effect of over 35% in size; note: potency is the fitted concentration of half-maximal effect
Procedure, shortened: as §1

[9] = Quantitative High-Throughput drug screen in 47 multiple myeloma cell lines against the NCATS MIPE library collection: XG6_PLB cell viability assay (AID 1919865); note: potency is the fitted concentration of half-maximal effect; nearly all actives have a fitted effect of over 40% in size
Procedure, shortened: as §1

Compound: N[C@@H](Cc1c[nH]c2ccc(O)cc12)C(=O)O
- Potency [1]: inactive
- Potency [2]: inactive
- Potency [3]: inactive
- Potency [4]: inactive
- Potency [5]: inactive
- viability [6]: 109%
- Potency [7]: inactive

Compound: CCC1(c2ccccc2)C(=O)NCNC1=O
- Potency [2]: inactive
- Potency [3]: 3.32 µM (active)
- Potency [5]: 8.33 µM (active)
- Potency [8]: 2.96 µM (active)
- Potency [9]: 2.09 µM (active)
- Potency [7]: 2.96 µM (active)

Compound: Cc1cn([C@H]2C[C@H](N=[N+]=[N-])[C@@H](CO)O2)c(=O)[nH]c1=O
- Potency [2]: inactive
- Potency [3]: 16.6 µM (active)
- Potency [5]: 29.6 µM (active)
- viability [6]: 139%
- Potency [8]: 16.6 µM (active)
- Potency [7]: 16.6 µM (active)

Compound: CC(C)C(=O)Nc1ccc([N+](=O)[O-])c(C(F)(F)F)c1
- Potency [2]: inactive
- Potency [3]: 2.96 µM (active)
- Potency [4]: 1.48 µM (active)
- Potency [5]: 8.33 µM (active)
- Potency [8]: 4.69 µM (active)
- Potency [9]: 1.05 µM (active)
- Potency [7]: 1.87 µM (active)

Compound: Cc1ccc(C(=O)Nc2ccc(S(=O)(=O)O)c3cc(S(=O)(=O)O)cc(S(=O)(=O)O)c23)cc1NC(=O)c1cccc(NC(=O)Nc2cccc(C(=O)Nc3cc(C(=O)Nc4ccc(S(=O)(=O)O)c5cc(S(=O)(=O)O)cc(S(=O)(=O)O)c45)ccc3C)c2)c1
- Potency [1]: inactive
- Potency [5]: 0.833 µM (active)
- Potency [8]: inactive
